Conditions in all cases: mRNA level, 48 h; actives raise or lower the signal
Read-out in test [1]: Early growth response protein 1 (EGR1) transcription factor, EGR1 (gene 1958)
Description: LTEA_HepaRG_EGR1: Life Technologies and Expression Analysis (LTEA) Assay for Early growth response protein 1 (EGR1) transcription factor using HepaRG (AID 2283490). The essentials:
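HepaRG, 48 h exposure, 8-pt half-log series from 100 uM, 0.5% DMSO vehicle; EGR1 transcript by TaqMan qRT-PCR (Fluidigm array), housekeeping-normalized; bidirectional fit relative to DMSO baseline.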

Read-out in test [2]: Ezrin (EZR), EZR (gene 7430)
Description: LTEA_HepaRG_EZR: Life Technologies and Expression Analysis (LTEA) Assay for Ezrin (EZR) using HepaRG (AID 2283491). The procedure, abridged:
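EZR transcript levels came from Fluidigm qRT-PCR and were normalized to three housekeeping genes after 48 h chemical exposure of HepaRG cells. Dosing used an 8-point half-log series with a 100 uM top concentration in 0.5% DMSO, tested in duplicate; both directions were fitted versus vehicle.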

Read-out in test [3]: Cytochrome P450 3A7 (Homo sapiens) (UniProt P24462)
Description: LTEA_HepaRG_CYP3A7: Life Technologies and Expression Analysis (LTEA) Assay for CYP3A7 using HepaRG (AID 2283492). The essentials:
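Human HepaRG liver cells, 48 h post-plating, switched to serum-free induction medium and exposed in duplicate for 48 h. Dosing: 100 uM top, half-log dilutions, 8 points, 0.5% DMSO vehicle. Read-out: CYP3A7 mRNA, gain or loss fitted against DMSO baseline.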

Read-out in a further test: CYP3A5 (gene 1577)
Description: LTEA_HepaRG_CYP3A5: Life Technologies and Expression Analysis (LTEA) Assay for CYP3A5 using HepaRG (AID 2283493). The essentials: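 Readout was CYP3A5 mRNA by qRT-PCR. HepaRG cultures were exposed for 48 h in serum-free induction medium to chemicals at up to 100 uM, and responses were fitted in both directions relative to DMSO vehicle.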

Read-out in test [4]: Fatty Acid-Binding Protein 1 (FABP1), FABP1 (gene 2168)
Description: LTEA_HepaRG_FABP1: Life Technologies and Expression Analysis (LTEA) Assay for Fatty Acid-Binding Protein 1 (FABP1) using HepaRG (AID 2283494). The procedure, abridged: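 qRT-PCR readout of FABP1 transcript (normalized to three housekeeping genes) after 48 h chemical exposure of HepaRG cells; eight concentrations, half-log steps, max 100 uM, 0.5% DMSO vehicle; gain or loss fitted relative to DMSO baseline.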

Read-out in test [5]: Cytochrome P450 4A22 (Homo sapiens) (UniProt Q5TCH4)
In words: LTEA_HepaRG_CYP4A22: Life Technologies and Expression Analysis (LTEA) Assay for Cytochrome P450 4A22 (CYP4A22) using HepaRG (AID 2283495). The procedure, abridged: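 Readout is CYP4A22 transcript induction or loss, quantified by qRT-PCR and normalized to ACTB, GAPDH and POLR2A. Human HepaRG cells receive test chemicals for 48 h at eight half-log concentrations from 100 uM in 0.5% DMSO.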

Read-out in test [6]: Cytochrome P450 7A1 (Homo sapiens) (UniProt P22680)
In words: LTEA_HepaRG_CYP7A1: Life Technologies and Expression Analysis (LTEA) Assay for Cytochrome P450 7A1 (CYP7A1) using HepaRG (AID 2283496). The essentials: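 Using 0.5% DMSO as vehicle and baseline, chemicals were tested in duplicate over an 8-point range from 100 uM on HepaRG cells for 48 h; qRT-PCR signals were normalised to ACTB, GAPDH and POLR2A.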

Read-out in test [7]: Glutathione S-Transferase (GSTA2), GSTA2 (gene 2939)
In words: LTEA_HepaRG_GSTA2: Life Technologies and Expression Analysis (LTEA) Assay for Glutathione S-Transferase (GSTA2) using HepaRG (AID 2283497). The procedure, abridged: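 qRT-PCR readout of GSTA2 transcript, normalized to three housekeeping genes, fitted bidirectionally against 0.5% DMSO baseline. Differentiated HepaRG cells received compound for 48 h at 8 concentrations (top 100 uM, half-log steps).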

Read-out in test [8]: Glutamate-cysteine ligase catalytic (GCLC), GCLC (gene 2729)
Description: LTEA_HepaRG_GCLC: Life Technologies and Expression Analysis (LTEA) Assay for Glutamate-cysteine ligase catalytic (GCLC) using HepaRG (AID 2283498). The procedure, abridged:
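HepaRG, 48 h exposure, 8-pt half-log series from 100 uM, 0.5% DMSO vehicle; TaqMan qRT-PCR for GCLC mRNA, housekeeping-normalized; bidirectional curve fit vs DMSO baseline.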

Read-out in test [9]: Glutamate-cysteine ligase regulatory (GCLM), GCLM (gene 2730)
In words: LTEA_HepaRG_GCLM: Life Technologies and Expression Analysis (LTEA) Assay for Glutamate-cysteine ligase regulatory (GCLM) using HepaRG (AID 2283500). The procedure, abridged:
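In this multiplexed HepaRG gene-expression assay, GCLM mRNA change after 48 h treatment (8 concentrations, max 100 uM) was scored against DMSO by bidirectional curve fitting.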

Read-out in test [10]: Glutathione S-transferase M3 (GSTM3), GSTM3 (gene 2947)
In words: LTEA_HepaRG_GSTM3: Life Technologies and Expression Analysis (LTEA) Assay for Glutathione S-transferase M3 (GSTM3) using HepaRG (AID 2283501). The procedure, abridged:
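HepaRG, plated 48 h, then serum-free induction medium; test chemical 48 h, duplicate; 100 uM top, half-log x8, 0.5% DMSO. Read-out: GSTM3 mRNA (TaqMan qRT-PCR, Fluidigm array). Bidirectional fit vs DMSO.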

Read-out in test [11]: Heat shock 70 kDa protein 1 (HSPA1A), gene 3303
Description: LTEA_HepaRG_HSPA1A: Life Technologies and Expression Analysis (LTEA) Assay for Heat shock 70 kDa protein 1 (HSPA1A) using HepaRG (AID 2283502). The essentials:
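An oxidative-stress marker readout: HepaRG cells treated 48 h in duplicate with an eight-point series (highest 100 uM) had HSPA1A mRNA quantified by TaqMan qRT-PCR. Activity was fitted in both directions using 0.5% DMSO as baseline.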

Read-out in test [12]: Hypoxia-inducible factor 1-alpha (Homo sapiens) (UniProt Q16665)
In words: LTEA_HepaRG_HIF1A: Life Technologies and Expression Analysis (LTEA) Assay for Hypoxia-inducible factor 1 (HIF1A) Trancription factor using HepaRG (AID 2283503).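 Note: HIF1A transcript by TaqMan qRT-PCR normalized to ACTB GAPDH and POLR2A.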 The essentials: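 Gain- or loss-of-signal HIF1A mRNA changes are fitted against a DMSO baseline. HepaRG cultures receive eight concentrations, highest 100 uM, for 48 h in serum-free induction medium with 0.5% DMSO.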

Read-out in test [13]: 3-Hydroxy-3-Methylglutaryl-CoA Synthase 2 (HMGCS2), HMGCS2 (gene 3158)
Description: LTEA_HepaRG_HMGCS2: Life Technologies and Expression Analysis (LTEA) Assay for 3-Hydroxy-3-Methylglutaryl-CoA Synthase 2 (HMGCS2) using HepaRG (AID 2283504). The essentials:
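HepaRG, plated 48 h then switched to serum-free induction media; cmpd 8-pt, max 100 uM, 1/2-log, 0.5% DMSO, n=2, 48 h. HMGCS2 mRNA by Fluidigm TaqMan qRT-PCR, ACTB/GAPDH/POLR2A norm; bidirectional fit vs DMSO.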

Read-out in the next test: HGF (gene 3082)
In words: LTEA_HepaRG_HGF: Life Technologies and Expression Analysis (LTEA) Assay for Hepatocyte Growth Facto (HGF) using HepaRG (AID 2283505). The procedure, abridged: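 Read-out is HGF transcript level by qRT-PCR, normalized to three housekeeping genes, fitted bidirectionally against 0.5% DMSO vehicle. Human HepaRG cells received test chemicals for 48 h at up to 100 uM.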

Read-out in test [14]: Insulin Like Growth Factor 1 (IGF1), IGF1 (gene 3479)
Description: LTEA_HepaRG_IGF1: Life Technologies and Expression Analysis (LTEA) Assay for Insulin Like Growth Factor 1 (IGF1) using HepaRG (AID 2283506). The procedure, abridged:
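Endpoint: IGF1 mRNA change by qRT-PCR, housekeeping-normalized, fitted bidirectionally relative to 0.5% DMSO vehicle. Human HepaRG cells were treated 48 h in serum-free induction medium, eight half-log concentrations topping at 100 uM.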

Read-out in test [15]: Intercellular Adhesion Molecule 1 (ICAM1), ICAM1 (gene 3383)
In words: LTEA_HepaRG_ICAM1: Life Technologies and Expression Analysis (LTEA) Assay for Intercellular Adhesion Molecule 1 (ICAM1) using HepaRG (AID 2283507). The procedure, abridged: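 Readout is qRT-PCR mRNA level, normalized to three housekeeping genes and fitted bidirectionally against 0.5% DMSO vehicle. Human HepaRG cultures received compound for 48 h, top concentration 100 uM with half-log dilutions.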

Read-out in test [16]: Interleukin 6 (IL6), IL6 (gene 3569)
Description: LTEA_HepaRG_IL6: Life Technologies and Expression Analysis (LTEA) Assay for Interleukin 6 (IL6) using HepaRG (AID 2283509). The essentials:
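qRT-PCR read-out of IL6 transcript, normalized to three housekeeping genes, after 48 h chemical exposure of HepaRG cells; 8-point half-log series, top 100 uM, 0.5% DMSO vehicle. Bidirectional curve fitting against DMSO baseline.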

Molecules are shown by their SMILES. Active and inactive are the calls of the source. Rule for the calls: active = hit-call score of the fitted dose curve at least 0.9, where 1 is the maximum; inactive = score below 0.9.

Sequence of Hypoxia-inducible factor 1-alpha (Homo sapiens) (Q16665 whole entry, looked up): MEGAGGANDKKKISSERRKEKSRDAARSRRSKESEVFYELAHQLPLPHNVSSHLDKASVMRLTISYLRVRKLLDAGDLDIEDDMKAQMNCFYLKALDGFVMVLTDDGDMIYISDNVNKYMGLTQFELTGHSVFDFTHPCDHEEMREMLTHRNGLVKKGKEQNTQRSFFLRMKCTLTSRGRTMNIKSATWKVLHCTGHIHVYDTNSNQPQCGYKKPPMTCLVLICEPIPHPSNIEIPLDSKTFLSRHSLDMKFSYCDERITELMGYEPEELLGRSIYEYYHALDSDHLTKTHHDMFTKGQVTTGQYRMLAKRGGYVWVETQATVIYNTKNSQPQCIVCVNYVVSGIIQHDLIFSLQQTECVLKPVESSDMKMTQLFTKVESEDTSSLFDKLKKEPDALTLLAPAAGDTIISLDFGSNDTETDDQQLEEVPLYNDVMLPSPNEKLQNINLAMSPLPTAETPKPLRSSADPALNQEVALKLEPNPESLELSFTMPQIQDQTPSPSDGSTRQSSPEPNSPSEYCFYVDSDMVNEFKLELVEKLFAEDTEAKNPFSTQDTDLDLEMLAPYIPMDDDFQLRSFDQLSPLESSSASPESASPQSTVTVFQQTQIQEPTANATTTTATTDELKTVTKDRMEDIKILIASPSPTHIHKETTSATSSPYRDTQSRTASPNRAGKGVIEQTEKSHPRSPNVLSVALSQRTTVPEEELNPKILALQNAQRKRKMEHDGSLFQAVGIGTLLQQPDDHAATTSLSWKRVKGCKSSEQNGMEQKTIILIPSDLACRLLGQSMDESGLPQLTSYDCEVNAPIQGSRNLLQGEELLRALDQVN
Sequence of Cytochrome P450 3A7 (Homo sapiens) (P24462 whole entry, looked up): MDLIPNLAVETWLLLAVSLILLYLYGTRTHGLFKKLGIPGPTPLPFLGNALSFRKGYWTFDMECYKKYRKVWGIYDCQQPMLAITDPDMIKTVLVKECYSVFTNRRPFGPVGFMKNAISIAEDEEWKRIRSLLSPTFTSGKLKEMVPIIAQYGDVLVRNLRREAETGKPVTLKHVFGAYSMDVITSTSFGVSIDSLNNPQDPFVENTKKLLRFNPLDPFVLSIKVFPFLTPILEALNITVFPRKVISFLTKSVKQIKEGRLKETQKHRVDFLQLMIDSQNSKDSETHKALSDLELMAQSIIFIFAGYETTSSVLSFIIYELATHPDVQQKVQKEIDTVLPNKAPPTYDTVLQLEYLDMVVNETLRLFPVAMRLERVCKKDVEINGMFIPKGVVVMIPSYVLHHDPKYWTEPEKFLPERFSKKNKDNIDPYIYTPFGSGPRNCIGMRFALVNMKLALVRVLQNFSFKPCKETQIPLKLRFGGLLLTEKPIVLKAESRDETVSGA

As usually defined, the AC50 is the concentration giving half of the maximal activity seen. For `CCc1ccc(C(=O)NN(C(=O)c2cc(C)cc(C)c2)C(C)(C)C)cc1`, the AC50 is 50 µM (active) in [1]; 12.1 µM (active) in test [3]; 50 µM (active) in test [4]; 74.4 µM (active) in [5]; 4.22 µM (active) in test [6]; 81.7 µM (active) in test [11]. In test [13], the AC50 is 50 µM (active). The outcome (in test [2]; with CYP3A5 (gene 1577); in test [7]; in test [8]; in [9]; in test [10]) was inactive. In addition, the molecule was classed as inactive (in test [12]; with HGF (gene 3082); in [14]; in test [15]; in [16]).

As to `CN1CSC(=S)N(C)C1`, the outcome (in test [1]; in [2]; in [3]; with CYP3A5 (gene 1577); in test [4]; in [5]) was inactive. Further, the outcome in [6], in [7], in test [8], in [9], in test [10] and in [11] was inactive. For the same molecule, the molecule was classed as inactive (in [12]; in test [13]; in the test with HGF (gene 3082); in [14]; in test [15]; in test [16]).

As to `CC(C)N(C(=O)COc1nnc(C(F)(F)F)s1)c1ccc(F)cc1`, the result (in [1]; in [2]; in [3]; in the test with CYP3A5 (gene 1577); in test [5]; in [8]) was inactive. In addition, the result (in [9]; in test [10]; in test [11]; in test [12]; with HGF (gene 3082); in [14]) was inactive. For the same molecule, the molecule was classed as inactive in test [15] and in test [16]. Further, the AC50 was 23 µM (active) in test [4], 24.7 µM (active) in test [6], 50 µM (active) in [7] and 50 µM (active) in test [13].

With `CCOCN(C(=O)CCl)c1c(C)cccc1CC`, the molecule was called inactive (in test [1]; in test [2]; with CYP3A5 (gene 1577); in [8]; in [9]; in test [10]). The molecule was classed as inactive (in test [11]; in test [12]; with HGF (gene 3082); in test [15]; in test [16]). Also, the AC50 in test [3] was 86.2 µM (active); in test [4] it was 87.7 µM (active); in test [5] it was 92.5 µM (active); in [6], 84.6 µM (active); in [7] it was 83.4 µM (active); in test [13], 81.2 µM (active). Also, in test [14], the AC50 was 76.4 µM (active).

For `CNC(=O)/C=C(\C)OP(=O)(OC)OC`, the molecule was called inactive (in test [1]; in test [2]; in [3]; with CYP3A5 (gene 1577); in [4]; in [5]). In addition, the molecule was classed as inactive in test [6], in [7], in [8], in test [9], in test [10] and in test [11]. Further, the molecule was called inactive (in test [12]; in [13]; in the test with HGF (gene 3082); in [14]; in test [15]; in [16]).

In the case of `CC1(C)C(C=C(Cl)Cl)C1C(=O)OC(C#N)c1ccc(F)c(Oc2ccccc2)c1` (stereo not drawn), the call (in test [1]; in test [2]; in test [3]; in the test with CYP3A5 (gene 1577); in test [4]; in test [5]) was inactive. The molecule was called inactive in [6], in test [7], in test [8], in test [9], in test [10] and in [11]. In addition, the result (in test [12]; in test [13]; with HGF (gene 3082); in test [14]; in test [15]; in [16]) was inactive.

Source of the values: PubChem BioAssay (EPA / NIEHS).
